This is a sample that favours compounds with a hit; in the whole collection about 1.4% have one here.
GLD-1 TGE inh = GLD-1-TGE RNA interaction inhibition (C. elegans) | 320,000 tested, 0.44% active | AID 2280 | inhibition, % at 5.96 µM | purified GLD-1 + fluorescein TGE RNA, fluorescence polarization | Q17339;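 active = percent inhibition above a per-plate cutoff, the plate mean of test compounds plus 3 SD, cut at about 30% in these data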;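 also: 0% = DMSO wells with GLD-1 and probe and 100% = wells lacking GLD-1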
Target sequence (Q17339 whole entry, looked up): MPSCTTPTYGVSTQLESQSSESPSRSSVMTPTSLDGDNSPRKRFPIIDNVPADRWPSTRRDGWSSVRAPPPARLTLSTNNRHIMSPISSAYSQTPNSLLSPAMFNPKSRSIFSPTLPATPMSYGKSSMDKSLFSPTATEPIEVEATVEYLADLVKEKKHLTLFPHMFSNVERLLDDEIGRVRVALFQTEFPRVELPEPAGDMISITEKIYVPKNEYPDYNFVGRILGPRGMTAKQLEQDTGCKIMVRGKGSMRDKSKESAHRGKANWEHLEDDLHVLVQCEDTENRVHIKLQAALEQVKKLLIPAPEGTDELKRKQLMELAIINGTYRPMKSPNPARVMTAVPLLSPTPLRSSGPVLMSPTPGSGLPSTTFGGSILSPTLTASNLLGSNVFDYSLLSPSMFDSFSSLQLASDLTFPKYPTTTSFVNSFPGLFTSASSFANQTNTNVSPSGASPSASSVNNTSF
MEX-5 binding = C. elegans MEX-5 TCR-2 RNA binding activity; Q9XUB2; MEX-5/FITC-TCR2 RNA binding, fluorescence polarization; stronger effect = lower value; activity score (negative = inhibition of binding), % at 10 µM; 300,000 tested, 0.38% active;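 active = inhibition past about -25% in most replicates, and total fluorescence under double the plate's negative control median, limit read from the data; inconclusive = replicates evenly split on the limit, or fluorescence at least double controls; inactive = too little inhibition in most replicates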;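 also: 0% = DMSO and -100% = 5 µM competing unlabeled TCR2 RNA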
E coli Lon inh = inhibitors of E. coli Lon protease; inhibition, % at 7.94 µM; purified E. coli Lon protease, fluorescence polarization; 360,000 tested, 0.42% active; AID 602123; in the data active = inhibition above about 13%, passing the limit was not always enough;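 also: 0% = enzyme with probe and DMSO and 100% = no enzyme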
BCLXL inh = Bcl-xL (human) inhibition; Q07817; GST-Bcl-xL / FITC-Bim BH3 peptide fluorescence polarization; inhibition, % at 10.9 µM; 320,000 tested, 0.7% active; AID 2129;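 active = inhibition above the mean of all tested compounds plus 3 SD, cutoff set per campaign, cut at about 30% in these data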;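 also: 0% = DMSO wells and 100% = unlabeled Bim-BH3 peptide competitor; inhibitors lower millipolarization by displacing the labeled peptide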
Target sequence (Q07817 whole entry, looked up): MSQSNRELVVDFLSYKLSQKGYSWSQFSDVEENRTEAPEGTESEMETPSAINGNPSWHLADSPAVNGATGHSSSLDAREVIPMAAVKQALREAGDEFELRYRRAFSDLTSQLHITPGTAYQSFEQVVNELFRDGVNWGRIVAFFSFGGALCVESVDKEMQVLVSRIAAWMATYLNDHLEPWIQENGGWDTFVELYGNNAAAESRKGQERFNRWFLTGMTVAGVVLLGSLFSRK
MCL1 BIM primary = disrupts human MCL1 binding to BIM-BH3 peptide | AID 2057 | Q07820 | GST-MCL1 / FITC-Bim-BH3 fluorescence polarization | inhibition, % at 10.9 µM | 320,000 tested, 0.68% active;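 active = inhibition above the mean inhibition of all tested compounds plus 3 SD, set per campaign, cut at about 40% in these data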;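 also: 0% = DMSO wells and 100% = unlabeled Bim-BH3 peptide control; higher means more loss of mP so more displacement of Bim peptide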
Bcl-xL conf = counter-screen for MCL1 inhibitors: confirmation of human Bcl-xL inhibitors. GST-Bcl-xL / FITC-Bim BH3 peptide FP binding. shares compounds with MCL1 BIM primary. inhibition, % at 10.9 µM. 1,700 tested, 54% active;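 active = inhibition above a cutoff equal to the mean inhibition of all tested compounds plus 3 SD, cut at about 30% in these data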;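 also: 0% = DMSO wells and 100% = unlabeled Bim BH3 control peptide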
MCL1 BIM confirm = MCL1-BIM-BH3 interaction inhibition, confirmation; shares compounds with MCL1 BIM primary; 1,700 tested, 61% active; AID 2168; GST-MCL1 / FITC-Bim-BH3 fluorescence polarization; inhibition, % at 10.9 µM;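 active = inhibition above the average of all tested compounds plus 3 SD, cut at about 40% in these data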;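 also: 0% = DMSO wells and 100% = unlabeled Bim-BH3 control peptide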
GLD1 RNA confirm = confirmation of C. elegans GLD-1 TGE RNA binding inhibitors; shares compounds with GLD-1 TGE inh; GLD-1/FL-TGE RNA fluorescence polarization, biochemical; inhibition, % at 5.96 µM; 550 tested, 10% active; AID 2459;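 active = average inhibition across triplicates above the hit cutoff set in the primary screen, cut at about 32% in these data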;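 also: 0% = GLD-1 with RNA probe and DMSO and 100% = wells lacking GLD-1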
Active calls of the source: *; ? = inconclusive; . = no result shown; + = active, no number.

SMILES	GLD-1 TGE inh	MEX-5 binding	E coli Lon inh	BCLXL inh	MCL1 BIM primary	Bcl-xL conf	MCL1 BIM confirm	others
CC(OC(=O)/C(C#N)=C/c1ccc(N(C)C)cc1)C(=O)NCc1ccco1 (stereo unspecified)	76.8*	-2.9	11.5	110.6*	128.8*	99.0*	141.9*	GLD1 RNA confirm=56.0*
O=c1[nH]c(Nc2ccc(F)cc2)cc2ccccc12	66.1*	-14.7	-10.0	54.3*	66.3*	11.8	12.6	GLD1 RNA confirm=7.9
COC(=O)c1c(NC(=O)CSc2ncn[nH]2)sc(C)c1C	32.2*	-0.8	-16.1	56.2*	70.8*	1.2	6.2	GLD1 RNA confirm=-8.6
Nc1ccn(C2OC(COP(=O)(O)O)C(O)C2O)c(=O)n1 (stereo unspecified)	.	.	-8.7	.	.	.	.
COc1ccc(CCN2CC(=O)NC(=O)C2)cc1OC	.	.	-1.4	.	.	.	.
Nc1c(O)ccc2c1C(=O)c1ccccc1C2=O	72.4*	-39.4*	.	105.4*	105.1*	111.3*	127.2*	GLD1 RNA confirm=53.4*
Cc1cc2cc(CNC(=O)c3ccc4c(c3)OCO4)ccc2[nH]1	33.5*	-1.6	18.8	37.2*	53.5*	18.7	9.1	GLD1 RNA confirm=-0.1
O=c1[nH]c2cc3c(cc2cc1CN(Cc1nnnn1CC1CCCO1)C1CCCCC1)OCO3 (stereo unspecified)	43.2*	-6.3	23.7	76.7*	84.9*	45.1*	67.9*	GLD1 RNA confirm=-2.4
O=C(NNC1=Nc2cccc3cccc1c23)c1ccc(Br)cc1	13.9	-4.8	-28.7	27.7	41.5*	57.1*	80.5*
COc1cccc(-c2oc3c(c2C#CC2(N)CCCCC2)C(O)CCC3)c1 (stereo unspecified)	.	.	-0.7	.	.	.	.
NC(=O)Cc1ccc(OCc2nn[nH]n2)cc1	.	.	-0.2	.	.	.	.
Cc1cccc(N2CCN(C(=O)COc3cc(=O)n(C)c4ccccc34)CC2)c1C	3.0	1.9	-7.8	8.4	2.9	.	.
c1ccc2c(-c3ccc4nncn4c3)cncc2c1	.	.	-6.8	.	.	.	.
CCCN(C)C1CN(Cc2cn(Cc3ccc(C)cc3)nn2)S(=O)(=O)C1 (stereo unspecified)	.	.	4.9	.	.	.	.
C=CCOc1ccc(C2C3=C(CCCC3=O)N(CC(=O)O)C3=C2C(=O)CCC3)cc1OCC	2.5	-5.3	-0.7	12.3	8.3	.	.
COCCCNC(=O)c1c(N)n(-c2ccc3c(c2)OCO3)c2nc3ccccc3nc12	49.1*	-0.2	3.0	47.8*	58.0*	7.2	2.4	GLD1 RNA confirm=-0.9
O=C(Cc1ccccc1F)Nc1nc2ccccc2[nH]1	2.1	-3.6	-2.8	-0.7	-8.0	.	.
COc1ccc2[nH]c(C)c(CCN(Cc3cccs3)C(=S)Nc3ccc(F)cc3)c2c1	48.9*	-5.9	16.8	73.0*	74.6*	40.5*	51.8*	GLD1 RNA confirm=-0.7
COc1ccc2c(c1)c(=O)c(C(=O)c1ccc(F)cc1)cn2CC(=O)Nc1ccc(F)cc1	69.0*	0.8	-14.9	75.4*	71.1*	4.0	-6.4	GLD1 RNA confirm=-1.8
CCOC(=O)C1=C(C)OC(N)=C(C#N)C1c1cc2c(cc1[N+](=O)[O-])OCO2 (stereo unspecified)	38.0*	-2.5	2.1	36.5*	44.3*	48.6*	72.8*	GLD1 RNA confirm=6.8
C=C1c2cccc(O)c2C(O)=C2C(=O)[C@]3(O)C(O)=C(C(N)=O)C(=O)[C@@H](N(C)C)[C@@H]3[C@@H](O)[C@H]12	36.4*	-31.8*	10.4	63.8*	107.5*	36.0*	86.7*	GLD1 RNA confirm=-1.8
Cc1cc2cc(CNC(=O)c3ccc(Br)o3)ccc2[nH]1	41.3*	-1.8	9.4	54.6*	68.9*	56.7*	74.6*	GLD1 RNA confirm=5.0
CCN(CC(=O)Nc1c(F)cccc1F)C(=O)c1ccc(OC)c(S(=O)(=O)NC2CCCC2)c1	.	.	0.4	.	.	.	.
N#Cc1ccsc1NC(=O)CN1C(=O)NC2(CCCC2)C1=O	53.9*	-6.5	16.3	65.5*	70.8*	59.2*	94.2*	GLD1 RNA confirm=5.8
Cc1ccc(-n2c(C)nc3c(cnn3-c3ccc(C)c(C)c3)c2=O)cc1C	75.4*	-0.8	4.2	75.6*	78.9*	13.9	6.7	GLD1 RNA confirm=-0.1
SMILES	GLD-1 TGE inh	MEX-5 binding	E coli Lon inh	BCLXL inh	MCL1 BIM primary	Bcl-xL conf	MCL1 BIM confirm	others
COc1ccc2c(c1)Cc1cc(NC(=O)c3ccccc3-c3ccccc3C(=O)O)ccc1-2	.	.	12.6	.	.	.	.
CCN(CC)C(=O)N1CCN(C(=O)N2CCOCC2)CC1	1.6	-1.3	-6.3	4.6	2.0	.	.
CC1(C)Cc2c(sc3nc[nH]c(=O)c23)CO1	-3.2	-0.6	6.8	1.5	4.8	.	.
CC1(C(=O)NS(=O)(=O)c2ccc(Cl)s2)CCN1C(=O)C1(c2ccc(Cl)cc2)CC1 (stereo unspecified)	.	.	-5.2	.	.	.	.
CN(C)CCN1CCN(C2CN(Cc3ccc([N+](=O)[O-])cc3)S(=O)(=O)C2)CC1 (stereo unspecified)	.	.	0.8	.	.	.	.
Cc1cccc(Nc2c([N+](=O)[O-])ccc3nonc23)c1C	.	2.4	3.3	.	.	.	.
COc1ccc(NC(=O)c2cccc(S(=O)(=O)N3CCc4ccccc43)c2)cn1	49.5*	-6.6	1.1	60.7*	60.4*	45.6*	57.9*
COCCNC(=O)C1Nc2ccc(C(F)(F)F)cc2C2C=CCC12 (stereo unspecified)	1.7	0.1	-2.1	0.9	2.8	.	.
CC(=O)Nc1ccc(C(=O)N2CCCC(c3cc(C(=O)Nc4ccccc4)no3)C2)cc1 (stereo unspecified)	.	.	-2.3	.	.	.	.
O=C1/C(=C\c2ccco2)NC(=S)N1c1ccccc1	55.0*	-2.3	1.6	33.9*	49.7*	13.5	16.5	GLD1 RNA confirm=-3.4
CC1(C)CC(=O)C2=C(C1)Nc1ccccc1S2	48.7*	?	40.4	56.1*	58.8*	56.0*	62.3*	GLD1 RNA confirm=18.9
CNc1nc2cc([N+](=O)[O-])c([N+](=O)[O-])cc2nc1NC	98.3*	2.5	2.1	89.6*	98.2*	11.6	6.6	GLD1 RNA confirm=8.0
Cc1ccccc1CS(=O)(=O)CCC(=O)NCCN1CCN(c2cccc(Cl)c2)CC1	62.1*	-0.1	-6.6	62.4*	58.9*	10.2	24.2	GLD1 RNA confirm=-2.5
O=C(O)CCNc1cc(N2CCN(C(=O)c3ccco3)CC2)c2noc3c2c1C(=O)c1ccccc1-3	37.5*	?	25.4	78.1*	92.8*	59.4*	-111.1	GLD1 RNA confirm=-216.1
CC1=NN2C(=N)/C(=C\c3ccc(SCc4ccccc4)o3)C(=O)N=C2S1	-1.6	-20.4	-27.2	-4.8	4.9	.	.
Cc1cccc(C)c1NC(=O)C(C)N1CCCC1 (stereo unspecified)	8.4	1.2	-2.7	4.3	-0.3	.	.
CCCOc1ccc(C2C3=C(CCCC3=O)N(CC(=O)O)C3=C2C(=O)CCC3)cc1OCC	32.6*	2.3	9.5	81.2*	100.9*	-3.6	-9.8	GLD1 RNA confirm=1.4
Cc1ccc(-c2nn(-c3ccccc3)cc2/C=C2\SC(=S)N(CC(=O)O)C2=O)cc1	-3.7	1.1	-12.4	8.3	70.1*	15.9	9.6

High-throughput results (PubChem BioAssay)
